Results reported in PubChem BioAssay (NCATS).
Results filed as inconclusive are left out. Activity calls are given as the source filed them. Calls come from the whole dose curve; as a rule, active = well fitted cell-killing curve with a large enough effect; inconclusive = small, poorly fitted or top-dose-only effect, or effect the other way; inactive = flat fitted curve, though single readings scatter. Where a SMILES comes first, the peptide text is derived from it. [ ]: non-standard residue; d: D form. dPhe(4-Cl) = N[C@H](Cc1ccc(Cl)cc1)C(=O)O; d2Nal = N[C@H](Cc1ccc2ccccc2c1)C(=O)O; dCit = NC(=O)NCCC[C@@H](N)C(=O)O; d3Pal = N[C@H](Cc1cccnc1)C(=O)O

Experiments:
Assay in all cases: Primary qHTS to identify gynecologic anti-cancer compounds using libraries of approved drugs and bioactive compounds (AID 1345084); note: nearly all actives have a fitted effect of over 55% in size
[1] = tested on: C33A; details: Gynecologic cancer cell panel viability, ATPlite luminescence, 48 h; series mostly up to 57.5 µM
Summary of the method: (§1)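 Cytotoxicity screen measuring ATP content by luciferase luminescence. Each compound is applied at five concentrations for 48 h at 37 C with 5% CO2.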

[2] = tested on: CAOV3; details: Gynecologic cancer cell panel viability, ATPlite luminescence, 48 h; series mostly up to 57.5 µM
Summary of the method: as §1

[3] = tested on: CASKI; details: Gynecologic cancer cell panel viability, ATPlite luminescence, 48 h; series mostly up to 57.5 µM
Summary of the method: as §1

[4] = tested on: Es-2; details: Gynecologic cancer cell panel viability, ATPlite luminescence, 48 h; series mostly up to 57.5 µM
Summary of the method: as §1

[5] = tested on: HeLa; details: Gynecologic cancer cell panel viability, ATPlite luminescence, 48 h; series mostly up to 57.5 µM
Summary of the method: as §1

[6] = tested on: Hek293T; details: Gynecologic cancer cell panel viability, ATPlite luminescence, 48 h, control line for the selectivity index; series mostly up to 57.5 µM
Summary of the method: as §1

[7] = tested on: JEG-3; details: Gynecologic cancer cell panel viability, ATPlite luminescence, 48 h; series mostly up to 57.5 µM
Summary of the method: as §1

[8] = tested on: OV90; details: Gynecologic cancer cell panel viability, ATPlite luminescence, 48 h; series mostly up to 57.5 µM
Summary of the method: as §1

[9] = tested on: SKOV3; details: Gynecologic cancer cell panel viability, ATPlite luminescence, 48 h; series mostly up to 57.5 µM
Summary of the method: as §1

[10] = tested on: Tov-21-G; details: Gynecologic cancer cell panel viability, ATPlite luminescence, 48 h; series mostly up to 57.5 µM
Summary of the method: as §1

[11] = tested on: Tov112D; details: Gynecologic cancer cell panel viability, ATPlite luminescence, 48 h; series mostly up to 57.5 µM
Summary of the method: as §1

[12] = tested on: PA-1; details: Gynecologic cancer cell panel viability, ATPlite luminescence, 48 h; series mostly up to 57.5 µM
Summary of the method: as §1
% is set by controls: 0 for no effect and ±100 for the full control effect.

Cc1[nH]c2ccccc2c1C1=C(NCCc2ccc(F)cc2)C(=O)N(C)C1=O
inactive: Potency [1] | Potency [2] | Potency [3] | Potency [4] | Potency [5] | Potency [6] | Potency [7] | Potency [8] | Potency [9] | Potency [10] | Potency [11]

CC#CC(=O)N1CCC[C@H]1c1nc(-c2ccc(C(=O)Nc3ccccn3)cc2)c2c(N)nccn12
inactive: Potency [1] | Potency [2] | Potency [3] | Potency [4] | Potency [5] | Potency [6] | Potency [7] | Potency [8] | Potency [12] | Potency [10] | Potency [11]

CCNC(=O)C1OC(n2cnc3c(N)nc(NCCc4ccc(CCC(=O)O)cc4)nc32)C(O)C1O (centres undefined)
inactive: Potency [1] | Potency [2] | Potency [3] | Potency [4] | Potency [5] | Potency [6] | Potency [7] | Potency [8] | Potency [12] | Potency [10] | Potency [11]

Cc1cc(C(=O)Nc2cccc(C(=O)Nc3cccc(C(F)(F)F)c3)c2)on1
inactive: Potency [1] | Potency [2] | Potency [3] | Potency [4] | Potency [5] | Potency [6] | Potency [7] | Potency [8] | Potency [12] | Potency [11]

CC(C)(C)OC(=O)N1CCC(OCc2nc(-c3ccncc3)no2)CC1
inactive: Potency [1] | Potency [2] | Potency [3] | Potency [4] | Potency [5] | Potency [6] | Potency [7] | Potency [8] | Potency [12] | Potency [11]

CC(=O)C1=C(C)N(c2cccc(C(F)(F)F)c2)C(=O)N[C@H]1c1ccc(C#N)nc1
inactive: activity change, negative = cytotoxicity [1] 16.9% [at 11.6 µM] | activity change, negative = cytotoxicity [2] 8.36% [at 11.6 µM] | activity change, negative = cytotoxicity [3] 11.8% [at 11.6 µM] | activity change, negative = cytotoxicity [4] 6.68% [at 11.6 µM] | activity change, negative = cytotoxicity [5] 11% [at 11.6 µM] | activity change, negative = cytotoxicity [6] -1.04% [at 11.6 µM] | activity change, negative = cytotoxicity [7] -3.38% [at 11.6 µM] | activity change, negative = cytotoxicity [8] 5.76% [at 11.6 µM] | activity change, negative = cytotoxicity [9] 12.1% [at 11.6 µM] | activity change, negative = cytotoxicity [10] 3.34% [at 11.6 µM] | activity change, negative = cytotoxicity [11] -8.52% [at 11.6 µM]

CC1=CC(=O)CC(C)(C)[C@@]1(O)CC[C@@H](C)O[C@@H]1O[C@H](CO)[C@@H](O)[C@H](O)[C@H]1O
inactive: Potency [1] | Potency [2] | Potency [3] | Potency [4] | Potency [5] | Potency [6] | Potency [7] | Potency [8] | Potency [9] | Potency [10] | Potency [11]

C1CCC[C@H]2CCCN3CC[C@@H](CCCCCC[C@@H]4CCCN5CC[C@@H](CC1)O[C@@H]45)O[C@@H]23
inactive: activity change, negative = cytotoxicity [1] 6.95% [at 0.155 µM] | activity change, negative = cytotoxicity [2] 1.15% [at 0.155 µM] | activity change, negative = cytotoxicity [3] -13.7% [at 0.155 µM] | activity change, negative = cytotoxicity [4] 2.67% [at 0.155 µM] | activity change, negative = cytotoxicity [5] 18.4% [at 0.155 µM] | activity change, negative = cytotoxicity [6] 4.56% [at 0.155 µM] | activity change, negative = cytotoxicity [7] -9.47% [at 0.155 µM] | activity change, negative = cytotoxicity [8] -15.5% [at 0.155 µM] | activity change, negative = cytotoxicity [9] 0.0209% [at 0.155 µM] | activity change, negative = cytotoxicity [10] 5.89% [at 0.155 µM] | activity change, negative = cytotoxicity [11] 2.94% [at 0.155 µM]

O=C1OCC(c2ccccc2)=C1Cc1ccccc1
inactive: Potency [1] | Potency [2] | Potency [3] | Potency [4] | Potency [5] | Potency [6] | Potency [7] | Potency [8] | Potency [12] | Potency [10] | Potency [11]

CC(=O)N[C@H](Cc1ccc2ccccc2c1)C(=O)N[C@H](Cc1ccc(Cl)cc1)C(=O)N[C@H](Cc1cccnc1)C(=O)N[C@@H](CO)C(=O)N[C@@H](Cc1ccc(O)cc1)C(=O)N[C@H](CCCNC(N)=O)C(=O)N[C@@H](CC(C)C)C(=O)N[C@@H](CCCN=C(N)N)C(=O)N1CCC[C@H]1C(=O)N[C@H](C)C(N)=O (Ac-[d2Nal][dPhe(4-Cl)][d3Pal]SY[dCit]LRP[dA]-NH2)
inactive: Potency [1] | Potency [2] | Potency [3] | Potency [4] | Potency [5] | Potency [6] | Potency [7] | Potency [8] | Potency [12] | Potency [10] | Potency [11]

CC1(C)C=CN2C(=O)C3=CCCN3C(=O)[C@@H]2C[C@@]12Nc1ccccc1C2=O
inactive: Potency [1] | Potency [2] | Potency [3] | Potency [4] | Potency [5] | Potency [6] | Potency [7] | Potency [8] | Potency [12] | Potency [10] | Potency [11]
